{"source": "PubChem BioAssay AID760", "about": "(NMMLSC, 2007)", "note": "Screen size: about 190,000 compounds; about 360 (0.19%) were called active. Not shown: some 2% with an inconclusive outcome. This is one part of a sample in which actives are shown more often than they occur. A number with no mark means an inactive call.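 How the source made its calls: active means GTP binding activity at least 20 points away from 100%, either lowered or raised; inconclusive means signal likely due to the compound's own green fluorescence; inactive means the rest.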", "data": [{"target": "Ras-related protein Rab-2A (Canis lupus familiaris) (UniProt P61105)", "experiment": "Rab2 wt fluorescent GTP binding changes, either direction – biochemical, dog, bead-based flow cytometry, multiplex, primary screen (AID 760);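 further: 0% = beads with excess unlabeled GTP and 100% = no-compound control corrected for plate trend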", "settings": "GST-Rab2 wt beads, Bodipy-GTP binding, at 10 µM", "values": [{"smiles": "NC(=O)Cn1nc([N+](=O)[O-])nc1Oc1ccc(Br)cc1", "GTP binding activity": "97%"}, {"smiles": "Cc1ccc(C(=O)NN(CCC#N)C2=NS(=O)(=O)c3ccccc32)cc1", "GTP binding activity": "95%"}, {"smiles": "Cc1noc(C)c1S(=O)(=O)Nc1ccc(C(=O)N2CCN(c3ccc(F)cc3)CC2)cc1", "GTP binding activity": "96%"}, {"smiles": "CCCCC(NC(=O)c1cccc(Br)c1)C(=O)O", "note": "(centres undefined)", "GTP binding activity": "93%"}, {"smiles": "CCOC(=O)c1ccc(N/C(=N/S(=O)(=O)c2ccccc2)c2ccccc2)cc1", "GTP binding activity": "95%"}, {"smiles": "Cc1ccc(N(C(=O)c2ccc(S(=O)(=O)N(C)C)cc2)C2C=CS(=O)(=O)C2)cc1", "note": "(centres undefined)", "GTP binding activity": "99%"}, {"smiles": "CN(CCC1CCOCC1)Cc1cn[nH]c1-c1ccc(-c2ccccc2)cc1", "GTP binding activity": "96%"}, {"smiles": "CCOC(=O)C1=C(CN2CCCCCC2)NC(=O)NC1c1cccc([N+](=O)[O-])c1", "note": "(centres undefined)", "GTP binding activity": "97%"}, {"smiles": "Cc1ccc(NC(=S)N(Cc2ccco2)C(C)c2cccs2)cc1", "note": "(centres undefined)", "GTP binding activity": "101%"}, {"smiles": "O=C(Cn1nnc2ccccc2c1=O)NCc1ccc(Cl)cc1", "GTP binding activity": "100%"}, {"smiles": "COc1ccc(S(=O)(=O)NCC2CCCN(C(=O)c3occc3C)C2)cc1", "note": "(centres undefined)", "GTP binding activity": "97%"}, {"smiles": "CSc1ccc(CNCCN2CCOCC2)cc1", "GTP binding activity": "96%"}, {"smiles": "COc1ccc(CN2CCC(c3nc4ccc(Cl)cc4[nH]3)CC2)cc1", "GTP binding activity": "96%"}, {"smiles": "O=C(Nc1ccc2oc(-c3ccccc3F)nc2c1)c1ccco1", "GTP binding activity": "96%"}, {"smiles": "COc1ccc(Cl)cc1N(CC(=O)N/N=C/c1ccc(OCC(N)=O)cc1)S(C)(=O)=O", "GTP binding activity": "99%"}, {"smiles": "CCCOCC(O)CC(CC)C(=O)NNC(=S)Nc1ccccc1", "note": "(centres undefined)", "GTP binding activity": "100%"}, {"smiles": "O=C(O)CCc1nc2cc(Cl)ccc2n(Cc2ccccc2)c1=O", "GTP binding activity": "98%"}, {"smiles": "C/C=C/C=C/C(=O)OCC(=O)Nc1ccc(Cl)cc1", "GTP binding activity": "93%"}, {"smiles": "COc1ccc(OC)c(-c2csc(NC(=O)C3=NNC(=O)CC3)n2)c1", "GTP binding activity": "96%"}, {"smiles": "CCCn1c(N)c(C(=O)CSc2nc3ccccc3c(=O)n2-c2ccc(OC)cc2)c(=O)[nH]c1=O", "GTP binding activity": "92%"}, {"smiles": "Cc1ccccc1NCC(=O)N/N=C\\c1ccc([N+](=O)[O-])s1", "GTP binding activity": "98%"}, {"smiles": "COc1ccc(CC(=O)NCc2nnc(SCC(=O)Nc3ncc(C)s3)n2C)cc1", "GTP binding activity": "98%"}, {"smiles": "COc1ccc(C(=O)CSc2nnnn2C)c(OC)c1", "GTP binding activity": "98%"}, {"smiles": "Cc1ccc(NC(=O)c2ccc(S(=O)(=O)NCC3CCCO3)cc2)cc1C", "note": "(centres undefined)", "GTP binding activity": "97%"}, {"smiles": "CCOc1ccccc1N1CCN(C(=O)COc2ccc3c(C)cc(=O)oc3c2)CC1", "GTP binding activity": "98%"}, {"smiles": "Cn1c(N)cc(-c2ccc(F)cc2)c(C#N)c1=O", "GTP binding activity": "97%"}, {"smiles": "CCOc1ccc(C(C)=O)cc1CSc1nnc(-c2ccncc2)n1CCOC", "GTP binding activity": "99%"}, {"smiles": "Cc1ccc(C(=O)CS(C)(=O)=O)cc1", "GTP binding activity": "104%"}, {"smiles": "O=C(NCC1CCCO1)C1CCN(C2CCN(C(=O)C3CCCCC3)CC2)CC1", "note": "(centres undefined)", "GTP binding activity": "98%"}, {"smiles": "COC(=O)c1ccc(CN2CCN(CCCc3ccccc3)C(CCO)C2)cc1", "note": "(centres undefined)", "GTP binding activity": "97%"}, {"smiles": "COc1cc(OC)c(C(=O)N2CCCC2)cc1OC", "GTP binding activity": "98%"}, {"smiles": "CC(C)CCC(C)NC(=O)c1ccc2nccnc2c1", "note": "(centres undefined)", "GTP binding activity": "97%"}, {"smiles": "Cc1cccc(NC(=O)CSc2nc3[nH]ncc3c(=O)[nH]2)c1", "GTP binding activity": "94%"}, {"smiles": "CCOC(=O)c1sc(NC(=O)CSc2nc(O)c(Cc3ccccc3)c(=O)[nH]2)nc1C", "GTP binding activity": "93%"}, {"smiles": "Cc1cc(C(=O)N/N=C/c2ccccc2[N+](=O)[O-])c(C)o1", "GTP binding activity": "95%"}, {"smiles": "Cc1nnsc1C(=O)Nc1cccc(Cl)c1C", "GTP binding activity": "95%"}, {"smiles": "O=C(Nc1cccnc1)c1ccc(Cl)cc1[N+](=O)[O-]", "GTP binding activity": "103%"}, {"smiles": "COc1ccc(NC(=S)NCCN2CCC(C)CC2)cc1", "GTP binding activity": "100%"}, {"smiles": "Cc1ccnc2nc(C(=O)OCC(=O)N(CC(C)C)CC(C)C)nn12", "GTP binding activity": "97%"}, {"smiles": "Cc1c(Br)ccc(NC(=O)COc2ccccc2C(N)=O)c1C", "GTP binding activity": "102%"}, {"smiles": "CCOC(=O)c1oc2c(CN3CCN(CCO)CC3)c(O)c(CC)cc2c(=O)c1-c1nc2ccccc2s1", "GTP binding activity": "99%"}, {"smiles": "COc1ccc(N2CCN(C(=O)CNS(=O)(=O)c3ccc(C)c(C)c3)CC2)cc1", "GTP binding activity": "96%"}, {"smiles": "Cc1ccc(-c2nn(-c3cccc(F)c3)cc2CNCCc2ccncc2)o1", "GTP binding activity": "101%"}, {"smiles": "CCN1CCN(C(=O)CCN2C(=O)c3ccccc3C2=O)CC1", "GTP binding activity": "98%"}, {"smiles": "Cc1cc(C2=NNC(=Nc3ccc(S(=O)(=O)N4CCOCC4)cc3)SC2)c(C)n1CC1CCCO1", "note": "(centres undefined)", "GTP binding activity": "101%"}, {"smiles": "Cc1ccc(CNC(=O)CCNS(=O)(=O)c2ccc(Br)s2)cc1", "GTP binding activity": "99%"}, {"smiles": "Cc1cc(OCC(=O)NC2CCN(C)CC2)ccc1[N+](=O)[O-]", "GTP binding activity": "98%"}, {"smiles": "Nc1c(C(=O)O)cnn1-c1ccccc1", "GTP binding activity": "96%"}, {"smiles": "CSCCNCc1cn(-c2ccc(F)cc2F)nc1-c1ccccc1C", "GTP binding activity": "100%"}, {"smiles": "COc1ccc(/C=N/NC(=O)C(C)N(c2ccc(OC)cc2)S(C)(=O)=O)cc1", "note": "(centres undefined)", "GTP binding activity": "96%"}, {"smiles": "C=CCN(CC=C)S(=O)(=O)c1ccc(C(=O)Nc2sc3c(c2C(N)=O)CCCCC3)cc1", "GTP binding activity": "101%"}, {"smiles": "COc1ncnc2sc3c(c12)CCCC3", "GTP binding activity": "102%"}, {"smiles": "COc1cc(/C=N/Nc2ccc(C)cc2)cc(Br)c1O", "GTP binding activity": "94%"}, {"smiles": "CC(C)NC(=O)NC(=O)CSc1nnc(-c2ccccc2F)n1N", "GTP binding activity": "97%"}, {"smiles": "O=C(CCc1ccccc1)NCCc1cccs1", "GTP binding activity": "100%"}, {"smiles": "CS/C(=C\\[N+](=O)[O-])Nc1ccc(C)cc1", "GTP binding activity": "100%"}, {"smiles": "CCN(CC)N=Nc1cccc(NC(C)=O)c1", "GTP binding activity": "95%"}, {"smiles": "CSc1nsc(SC)c1NC(=O)OC1CCCCC1", "GTP binding activity": "31% (active)"}, {"smiles": "Cc1ccc(CN2CCC(N3CCC(C(=O)NCC4CCCO4)CC3)CC2)o1", "note": "(centres undefined)", "GTP binding activity": "97%"}, {"smiles": "Cc1ccc(S(=O)(=O)N2CCOCC2)cc1NC(=O)CSc1nnc(N)s1", "GTP binding activity": "98%"}, {"smiles": "O=C(Nc1ccc(F)c([N+](=O)[O-])c1)C1CC(=O)N(Cc2ccccc2)C1", "note": "(centres undefined)", "GTP binding activity": "92%"}, {"smiles": "O=C(CSc1ccc([N+](=O)[O-])cn1)Nc1ccc(N2CCOCC2)c(Cl)c1", "GTP binding activity": "96%"}, {"smiles": "O=C(O)/C=C/c1cn(Cc2ccccc2)nc1-c1cccs1", "GTP binding activity": "127% [activator] (active)"}, {"smiles": "O=C(COC(=O)CNC(=O)c1ccccc1F)NCC(F)(F)F", "GTP binding activity": "101%"}, {"smiles": "COc1ccc(NC(=O)c2c(SC)nsc2SC)cc1", "GTP binding activity": "100%"}, {"smiles": "COc1ccc(S(=O)(=O)N2CCOCC2)cc1NC(=O)CSc1ncnc2ccccc12", "GTP binding activity": "93%"}, {"smiles": "CCOC(=O)c1sc(NC(=O)c2cc(S(=O)(=O)N3CCOCC3)ccc2C)nc1C", "GTP binding activity": "98%"}, {"smiles": "CCc1nnc(NC(=O)CSc2nnnn2-c2cccc(C(C)=O)c2)s1", "GTP binding activity": "97%"}, {"smiles": "C=CCN(CC=C)S(=O)(=O)c1ccc(C(=O)Nc2nc3c(s2)CCc2ccccc2-3)cc1", "GTP binding activity": "39% (active)"}, {"smiles": "CN(C)c1nc(-c2cccnc2)nc(-c2ccc(Cl)cc2)c1C#N", "GTP binding activity": "98%"}, {"smiles": "CCN(c1ccccc1)S(=O)(=O)c1ccc2[nH]c(=O)[nH]c2c1", "GTP binding activity": "99%"}, {"smiles": "COc1ccc(NC(=O)c2cc3nc(-c4ccccc4)cc(C)n3n2)cc1OC", "GTP binding activity": "84%"}, {"smiles": "CC1CCCCC1NC(=O)CO/N=C/c1ccc(OC(F)F)cc1", "note": "(centres undefined)", "GTP binding activity": "97%"}, {"smiles": "COc1ccc(-n2c(C)nn(CC3CC3)c2=O)cc1", "GTP binding activity": "100%"}, {"smiles": "CC(C)=CCN1CCN(Cc2ccc(Oc3ncccn3)cc2)CC1CCO", "note": "(centres undefined)", "GTP binding activity": "100%"}, {"smiles": "Cc1cc(C)n(CC(=O)Nc2ccc([N+](=O)[O-])cc2)n1", "GTP binding activity": "96%"}, {"smiles": "O=C(O)/C=C/c1cn(-c2ccccc2)nc1-c1cccs1", "GTP binding activity": "93%"}, {"smiles": "C=CCC(C(=O)c1ccccc1)[N+](C)(C)CC=C", "note": "(centres undefined)", "GTP binding activity": "96%"}, {"smiles": "CC(C)NC(=O)/C(C#N)=C\\c1ccc(N(C)C)c(Br)c1", "GTP binding activity": "94%"}, {"smiles": "COc1ccc(/C=N/Nc2ncnc3sc4c(c23)CCCC4)cc1O", "GTP binding activity": "71% (active)"}, {"smiles": "CNC(=S)N1CCC(NC(=O)C(Cc2ccc(F)cc2)NC(C)=O)CC1", "note": "(centres undefined)", "GTP binding activity": "99%"}, {"smiles": "O=c1/c(=C/c2ccc(CNS(=O)(=O)c3ccccc3)o2)sc2n1CCN=2", "GTP binding activity": "74% (active)"}, {"smiles": "Cc1cc(CNCc2c(C(=O)N(C)Cc3ccccc3)nc3ccccn23)nn1C", "GTP binding activity": "101%"}, {"smiles": "CCN(CC(=O)NC(=O)NCc1ccccc1)Cc1nc2ccccc2c(=O)[nH]1", "GTP binding activity": "101%"}, {"smiles": "Cc1ccc(NC(=O)c2ccccn2)cc1S(=O)(=O)N1CCOCC1", "GTP binding activity": "99%"}, {"smiles": "Cc1cccc(CN2CCN(Cc3cnn(-c4ccccc4F)c3)CC2CCO)n1", "note": "(centres undefined)", "GTP binding activity": "99%"}, {"smiles": "CC(=O)Nc1ccc(OCCC[n+]2cccc(C(=O)[O-])c2)cc1", "GTP binding activity": "97%"}, {"smiles": "O=C(NNC(=S)NC(=O)c1cn(-c2ccccc2)nc1-c1ccccc1)c1ccncc1", "GTP binding activity": "90%"}, {"smiles": "CCN(CC)S(=O)(=O)c1ccc(N2CCCC2)c(NS(=O)(=O)c2cccs2)c1", "GTP binding activity": "94%"}, {"smiles": "CSc1ncccc1C(=O)NC1CCCCCC1", "GTP binding activity": "99%"}, {"smiles": "O=C(NNC(=O)c1ccccc1[N+](=O)[O-])Nc1ccccc1C(F)(F)F", "GTP binding activity": "101%"}, {"smiles": "C/C(=N\\Nc1ncc(Cl)cc1Cl)c1cccs1", "GTP binding activity": "98%"}, {"smiles": "Cc1cc(=O)oc2c1c(C)nn2-c1ccc(Cl)cc1", "GTP binding activity": "100%"}, {"smiles": "CCNC(=O)COC(=O)/C=C/c1c(C)nn(Cc2cccc(OC)c2)c1Cl", "GTP binding activity": "95%"}, {"smiles": "COc1cccc(CN(C)CC(=O)Nc2sc3c(c2C#N)CCC3)c1", "GTP binding activity": "92%"}, {"smiles": "Cn1nnnc1SCC(=O)Nc1nc2ccccc2s1", "GTP binding activity": "97%"}, {"smiles": "CN1C(=O)/C(=C/C=C2\\SCCN2C)OC1=S", "GTP binding activity": "98%"}, {"smiles": "COC(=O)c1sc2[nH]c(=S)n(N)c(=O)c2c1C", "GTP binding activity": "100%"}, {"smiles": "COc1ccc(C2CC(c3cccs3)Nc3nnnn32)cc1", "note": "(centres undefined)", "GTP binding activity": "98%"}]}]}
